# Measurements published in PubChem BioAssay.
# Inconclusive results are not listed. Active and inactive are the calls of the source.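 How the source made its calls, unless noted: active means GFP response above 150% of the DMSO level; inconclusive means fewer than 70 events counted for a yeast strain; inactive means the rest.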
# Tests used:
# [1] = RPL19A-GFP modulators, yeast TOR pathway, confirmation, cell-based, S. cerevisiae, flow cytometry, cherry picks, mother/daughter gates (AID 2270;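 active means GFP response below 50% of the DMSO control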); details: S. cerevisiae RPL19A-GFP strain, 3 h, at 10 µM, stronger effect = lower value, 100 = same GFP as DMSO wells
# [2] = LAP4-GFP expression modulators in yeast, confirmation, cell-based, cherry picks, flow cytometry, mother/daughter gates (AID 2271;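 active means GFP response above 150% of the DMSO control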;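 further: ratio of sample to DMSO plate mean so 100% equals DMSO level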); details: S. cerevisiae LAP4-GFP strain, 3 h, at 10 µM, stronger effect = higher value
# [3] = modulators of CIT2-GFP expression in yeast, confirmation, S. cerevisiae, GFP fusion, cherry picks, mother/daughter gates (AID 2274); details: S. cerevisiae CIT2-GFP strain, flow cytometry, 3 h, at 10 µM, stronger effect = higher value
# [4] = yeast TOR pathway RPL19A-GFP modulators, primary screen, cell-based, S. cerevisiae, multiplex flow cytometry (AID 1862; in the data active means percent of DMSO control GFP below about 86%;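 further: lower values mimic rapamycin by blocking the RPL19A rise seen in DMSO cells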); details: S. cerevisiae RPL19A-GFP strain, flow cytometry fluorescence, 3 h; at 10 µM; stronger effect = lower value
# [5] = modulators of MEP2-GFP levels in yeast, primary screen, S. cerevisiae, multiplex flow cytometry (AID 1867;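 active means GFP response, as percent of the DMSO control, above the screen-wide mean plus 3 SD, about 139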;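 further: median GFP channel fluorescence of barcode-gated MEP2-GFP cells measured by flow cytometry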); details: S. cerevisiae MEP2-GFP strain, 3 h, at 10 µM, stronger effect = higher value
# [6] = modulators of CIT2-GFP expression in yeast, primary screen, S. cerevisiae, GFP fusion, multiplex flow cytometry (AID 1870;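 active means percent response above a set limit, the screen-wide mean plus 3 SD, cut at about 130% in these data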;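 further: barcoded CIT2-GFP strain pooled with four other GFP strains with rapamycin as positive control; median GFP fluorescence per well over plate mean of DMSO wells so 100% = DMSO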); details: 3 h, at 10 µM, stronger effect = higher value
# [7] = modulators of LAP4-GFP expression in yeast, primary screen, S. cerevisiae, multiplex flow cytometry (AID 1873;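 active means GFP signal, as percent of the solvent control, above the screen mean plus 3 SD, about 149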); details: 3 h, at 10 µM, stronger effect = higher value
# [8] = inhibitors of CD8+ T cell-vesicle binding, pilot screen, LFA-1/ICAM-1 modulator project, MLPCN validation set, flow cytometry (AID 2523); details: 2C mouse CD8+ T cells, at 7 µM, stronger effect = lower value; double positive events: measured here: CD8+/vesicle+ event percentage
# [9] = molecular target: Integrin beta-1 (Homo sapiens) + Integrin alpha-4 (Homo sapiens) (UniProt P13612+P05556); experiment: inhibition of HUTS-21 binding to VLA-4, pilot screen, VLA-4 allosteric modulator project, U937 cells, HUTS-21 mAb, flow cytometry, validation set (AID 2674;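 active means inhibition above 50%, about 3 SD of the validation set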;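 further: antibody binding induced by the VLA-4 ligand LDV present at three times its Kd; 0% = LDV ligand with antibody and no compound and 100% = antibody without LDV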); details: HUTS-21 LIBS mAb binding, at 6.7 µM, stronger effect = higher value
# [10] = superoxide lowering in aged yeast cells, pilot screen, validation compound set (AID 2706;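 active means superoxide response below 65% of plate, a cut near 3 SD across the whole screen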;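 further: yeast exposed to compound for one week at 30 degrees C before staining; 100% = mean of all compound wells on the same plate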); details: S. cerevisiae aging, superoxide DHE fluorescence; at 10 µM; stronger effect = lower value
# [11] = molecular target: Beta-adrenergic receptor kinase 1 (Homo sapiens) (UniProt P25098); experiment: GRK2 binders displacing RNA aptamer, biochemical, validation, human GRK2, bead flow cytometry (AID 488806;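 active means aptamer binding inhibition above 30%, about 3 SD of noise from non-fluorescent compounds; inactive means inhibition at or below 30%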); details: bead-bound GRK2, FAM-aptamer displacement, at 10 µM, stronger effect = higher value
# [12] = molecular target: AP-2 complex subunit beta (Homo sapiens) (UniProt P63010); experiment: inhibitors of arrestin peptide binding to AP2, pilot screen, biochemical, validation set, GST-AP2 beads, flow cytometry (AID 504541;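 active means inhibition above 54%, about 3 SD of non-fluorescent compounds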;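 further: AP2 carries R879A mutation and is captured from E. coli lysate; bead-bound FITC arrestin peptide fluorescence measuring arrestin peptide binding to AP2; 0% = DMSO wells and 100% = excess unlabeled arrestin peptide control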); details: FITC arrestin peptide, at 10 µM, stronger effect = higher value
# [13] = yeast V-ATPase proton transport modulators, S. cerevisiae, pHLuorin, HTS validation (AID 504600; in the data active means response above about 15%;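 further: plate controls were DMSO for no effect and reference compound for full effect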); details: S. cerevisiae pHLuorin cytosolic pH, at 10 µM, stronger effect = higher value
# [14] = system: anti-desmoglein-3 scFv antibody binding to human DSG3; experiment: inhibitors of anti-DSG3 scFv binding to DSG3, pilot screen, biochemical, validation compound set, bead-based, flow cytometry (AID 588368;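 active means binding below the plate cutoff, the plate median minus 3 SD, with a reading above zero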;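 further: signal is the median channel fluorescence of bead-bound GFP antibody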); details: Protein G beads, DSG3-Fc, scFv-GFP binding, at 10 µM, stronger effect = lower value
# [15] = system: Botulinum neurotoxin type F light chain protease (Clostridium botulinum); experiment: Botulinum neurotoxin type F light chain protease inhibition, multiplex microsphere flow cytometry, validation set (AID 588459; call rule not given here); details: multiplex microsphere protease substrate cleavage assay, at 10 µM, stronger effect = higher value
# [16] = molecular target: Botulinum neurotoxin type A (Clostridium botulinum) (UniProt P0DPI0); experiment: BoNT/A light chain protease inhibitors, biochemical, multiplex microsphere flow cytometry, validation set (AID 588460; call rule not given here); details: at 10 µM, stronger effect = higher value
# [17] = molecular target: Lethal factor (Bacillus anthracis) (UniProt P15917); experiment: Lethal factor protease inhibitors, Bacillus anthracis, multiplex microsphere cleavage assay, validation set (AID 588461; call rule not given here); details: flow cytometry, at 10 µM, stronger effect = higher value
# [18] = inhibitors of fungal efflux pumps CDR1, CDR2, MDR1, pilot screen, validation compound set, multiplex, phenotypic (AID 588506;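 active means efflux inhibition above 0.42, the validation set average plus 4 SD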;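 further: Nile Red retained in cells so higher fluorescence means more efflux inhibition; 0 = negative control wells and 1 = enniatin B 25 µM full block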); details: S. cerevisiae pump-expressing triplex, Nile Red efflux flow cytometry; at 10 µM; stronger effect = higher value
# [19] = molecular target: ATP-binding cassette sub-family B member 6 (Homo sapiens) (UniProt Q9NP58); experiment: ABCB6 transporter inhibitors, pilot screen, K562-ABCB6 cells, flow cytometry, validation set (AID 588550;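 active means inhibition above the screen-wide mean plus 3 SD, about 51%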;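 further: 0% = DMSO wells and 100% = benzethonium chloride 70 µM positive control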); details: K562-ABCB6 porphyrin accumulation, 1 h, at 10 µM, stronger effect = higher value
# [20] = promoters of myeloid differentiation in arrested cells, primary screen, cell-based, GFP/MAC1 double positive, flow cytometry, validation set (AID 588685;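 active means differentiation response of at least 50%, scaled between solvent and reference control, from cells with both markers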;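 further: compound exposure lasts four days before antibody staining and flow analysis; 0% = DMSO wells and 100% = 5 µM fulvestrant positive control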); details: ER-HoxA9 marrow cells, stronger effect = higher value
# [21] = measured here: daughter cell gate
# [22] = measured here: mother cell gate
# [23] = measured here: daughter cell gate response
# [24] = measured here: mother cell gate response
# ATP-binding cassette sub-family B member 6 (Homo sapiens), sequence (Q9NP58 whole entry, looked up): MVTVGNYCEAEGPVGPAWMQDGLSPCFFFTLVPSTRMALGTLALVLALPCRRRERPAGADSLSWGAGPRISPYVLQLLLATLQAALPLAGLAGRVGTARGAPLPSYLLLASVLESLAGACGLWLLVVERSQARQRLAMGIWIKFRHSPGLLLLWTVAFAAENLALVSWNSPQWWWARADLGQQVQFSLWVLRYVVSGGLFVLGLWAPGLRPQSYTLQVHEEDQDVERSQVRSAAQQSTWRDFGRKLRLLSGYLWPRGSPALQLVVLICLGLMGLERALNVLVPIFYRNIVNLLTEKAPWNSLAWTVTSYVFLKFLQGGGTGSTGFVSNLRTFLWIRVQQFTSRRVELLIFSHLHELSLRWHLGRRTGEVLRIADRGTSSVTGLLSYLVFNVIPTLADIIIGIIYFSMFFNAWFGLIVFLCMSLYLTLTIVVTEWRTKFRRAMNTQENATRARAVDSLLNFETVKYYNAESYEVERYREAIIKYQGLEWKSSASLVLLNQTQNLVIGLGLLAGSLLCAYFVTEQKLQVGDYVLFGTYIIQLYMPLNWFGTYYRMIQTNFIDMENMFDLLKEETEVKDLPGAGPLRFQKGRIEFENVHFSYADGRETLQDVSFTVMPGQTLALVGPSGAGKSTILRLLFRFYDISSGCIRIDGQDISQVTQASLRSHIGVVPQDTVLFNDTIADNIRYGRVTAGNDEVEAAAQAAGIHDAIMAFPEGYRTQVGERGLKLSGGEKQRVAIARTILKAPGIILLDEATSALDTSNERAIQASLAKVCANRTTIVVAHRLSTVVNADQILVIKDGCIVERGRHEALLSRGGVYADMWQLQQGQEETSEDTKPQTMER
# AP-2 complex subunit beta (Homo sapiens), sequence (P63010 whole entry, looked up, one chain of several): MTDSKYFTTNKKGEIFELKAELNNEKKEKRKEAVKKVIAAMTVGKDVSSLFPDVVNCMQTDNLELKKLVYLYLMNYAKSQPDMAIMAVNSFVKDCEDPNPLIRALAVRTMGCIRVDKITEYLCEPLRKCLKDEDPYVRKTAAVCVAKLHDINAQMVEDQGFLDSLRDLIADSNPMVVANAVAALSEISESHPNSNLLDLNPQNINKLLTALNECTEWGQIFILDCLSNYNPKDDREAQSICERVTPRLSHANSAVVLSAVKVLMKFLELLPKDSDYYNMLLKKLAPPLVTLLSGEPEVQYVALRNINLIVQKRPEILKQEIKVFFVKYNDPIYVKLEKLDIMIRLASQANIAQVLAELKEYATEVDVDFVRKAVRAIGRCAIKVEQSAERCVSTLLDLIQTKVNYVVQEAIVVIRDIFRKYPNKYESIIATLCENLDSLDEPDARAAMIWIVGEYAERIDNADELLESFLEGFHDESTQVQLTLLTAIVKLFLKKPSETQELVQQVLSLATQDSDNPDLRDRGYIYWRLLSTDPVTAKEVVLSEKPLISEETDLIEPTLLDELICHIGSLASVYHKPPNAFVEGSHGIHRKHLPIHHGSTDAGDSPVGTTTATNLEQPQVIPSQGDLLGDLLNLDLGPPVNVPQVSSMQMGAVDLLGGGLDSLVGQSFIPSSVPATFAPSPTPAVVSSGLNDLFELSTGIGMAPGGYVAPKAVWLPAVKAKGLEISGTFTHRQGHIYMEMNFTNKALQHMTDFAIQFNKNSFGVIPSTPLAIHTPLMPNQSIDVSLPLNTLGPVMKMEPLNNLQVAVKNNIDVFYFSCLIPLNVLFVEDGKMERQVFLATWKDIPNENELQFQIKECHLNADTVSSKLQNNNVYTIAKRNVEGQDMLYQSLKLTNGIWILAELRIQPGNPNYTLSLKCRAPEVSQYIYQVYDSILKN
# Integrin beta-1 (Homo sapiens) + Integrin alpha-4 (Homo sapiens), sequence (P05556 whole entry, looked up): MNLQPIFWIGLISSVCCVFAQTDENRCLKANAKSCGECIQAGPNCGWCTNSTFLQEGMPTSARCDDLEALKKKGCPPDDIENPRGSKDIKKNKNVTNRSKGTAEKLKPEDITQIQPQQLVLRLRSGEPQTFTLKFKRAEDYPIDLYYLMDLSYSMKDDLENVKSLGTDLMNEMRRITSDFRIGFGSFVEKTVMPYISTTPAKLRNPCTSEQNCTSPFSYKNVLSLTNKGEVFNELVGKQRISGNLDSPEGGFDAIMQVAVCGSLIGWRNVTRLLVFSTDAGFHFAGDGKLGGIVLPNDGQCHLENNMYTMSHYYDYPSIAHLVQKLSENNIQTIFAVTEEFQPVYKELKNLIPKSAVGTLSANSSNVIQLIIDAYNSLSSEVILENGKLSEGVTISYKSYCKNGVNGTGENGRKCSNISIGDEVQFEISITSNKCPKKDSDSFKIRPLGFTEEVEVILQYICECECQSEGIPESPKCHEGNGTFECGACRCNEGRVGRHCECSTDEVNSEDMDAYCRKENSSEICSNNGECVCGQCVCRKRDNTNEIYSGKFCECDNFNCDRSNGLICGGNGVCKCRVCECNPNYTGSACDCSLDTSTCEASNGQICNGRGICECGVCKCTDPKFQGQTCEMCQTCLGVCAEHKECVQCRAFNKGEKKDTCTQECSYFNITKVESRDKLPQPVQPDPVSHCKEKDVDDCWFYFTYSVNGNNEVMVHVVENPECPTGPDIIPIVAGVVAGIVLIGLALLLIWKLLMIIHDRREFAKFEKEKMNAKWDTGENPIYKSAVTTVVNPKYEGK
# Integrin beta-1 (Homo sapiens) + Integrin alpha-4 (Homo sapiens), sequence (P13612 whole entry, looked up): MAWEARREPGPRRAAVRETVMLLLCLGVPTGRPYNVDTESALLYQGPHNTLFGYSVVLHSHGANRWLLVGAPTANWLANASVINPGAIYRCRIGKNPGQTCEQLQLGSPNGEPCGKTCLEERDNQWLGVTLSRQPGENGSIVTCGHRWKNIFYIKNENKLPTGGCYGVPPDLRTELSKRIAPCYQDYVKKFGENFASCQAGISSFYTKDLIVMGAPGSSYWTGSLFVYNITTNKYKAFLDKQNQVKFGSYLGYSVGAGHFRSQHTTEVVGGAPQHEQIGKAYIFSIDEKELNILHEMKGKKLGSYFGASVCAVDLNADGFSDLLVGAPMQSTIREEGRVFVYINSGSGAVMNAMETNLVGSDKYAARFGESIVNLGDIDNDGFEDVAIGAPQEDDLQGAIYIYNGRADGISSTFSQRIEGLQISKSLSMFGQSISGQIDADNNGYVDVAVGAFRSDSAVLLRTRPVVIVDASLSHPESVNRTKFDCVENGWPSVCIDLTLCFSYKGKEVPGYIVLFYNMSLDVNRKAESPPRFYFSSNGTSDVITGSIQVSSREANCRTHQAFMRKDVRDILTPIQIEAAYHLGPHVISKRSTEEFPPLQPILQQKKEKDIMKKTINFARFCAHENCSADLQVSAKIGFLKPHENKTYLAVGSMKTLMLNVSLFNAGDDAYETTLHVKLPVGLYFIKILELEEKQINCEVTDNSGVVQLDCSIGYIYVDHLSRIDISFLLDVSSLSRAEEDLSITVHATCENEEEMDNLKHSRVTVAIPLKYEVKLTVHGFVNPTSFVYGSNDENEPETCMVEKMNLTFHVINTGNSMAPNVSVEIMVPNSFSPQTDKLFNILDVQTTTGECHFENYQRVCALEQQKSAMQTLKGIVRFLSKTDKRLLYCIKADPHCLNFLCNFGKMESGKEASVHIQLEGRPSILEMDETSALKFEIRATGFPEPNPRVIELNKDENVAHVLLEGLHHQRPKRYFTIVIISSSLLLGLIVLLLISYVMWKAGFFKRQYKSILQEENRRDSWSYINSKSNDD
# Lethal factor (Bacillus anthracis), sequence (P15917 whole entry, looked up): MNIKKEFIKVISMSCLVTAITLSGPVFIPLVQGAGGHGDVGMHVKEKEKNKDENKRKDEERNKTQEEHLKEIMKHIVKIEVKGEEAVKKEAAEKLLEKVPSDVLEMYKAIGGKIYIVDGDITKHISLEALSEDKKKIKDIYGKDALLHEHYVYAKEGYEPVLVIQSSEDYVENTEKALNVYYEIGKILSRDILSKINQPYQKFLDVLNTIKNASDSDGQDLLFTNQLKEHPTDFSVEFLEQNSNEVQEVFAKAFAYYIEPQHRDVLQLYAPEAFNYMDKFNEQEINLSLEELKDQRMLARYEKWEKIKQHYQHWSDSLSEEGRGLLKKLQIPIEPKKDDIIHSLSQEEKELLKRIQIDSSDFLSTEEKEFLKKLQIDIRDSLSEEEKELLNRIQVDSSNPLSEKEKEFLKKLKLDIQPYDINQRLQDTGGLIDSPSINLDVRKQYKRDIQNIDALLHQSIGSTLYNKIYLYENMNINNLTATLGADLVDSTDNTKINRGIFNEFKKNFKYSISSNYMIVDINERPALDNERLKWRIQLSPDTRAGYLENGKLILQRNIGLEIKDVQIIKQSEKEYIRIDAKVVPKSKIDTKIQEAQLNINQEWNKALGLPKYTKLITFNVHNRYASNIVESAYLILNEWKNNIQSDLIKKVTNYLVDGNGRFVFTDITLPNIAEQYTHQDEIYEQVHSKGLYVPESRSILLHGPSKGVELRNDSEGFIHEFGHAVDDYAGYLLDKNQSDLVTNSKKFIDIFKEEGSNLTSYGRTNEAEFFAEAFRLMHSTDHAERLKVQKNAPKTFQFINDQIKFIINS
structure (smiles),measurement,setting,value
O=C1NC(=O)N(CCc2ccc(F)cc2)C(=O)/C1=C/c1ccco1,GFP response vs DMSO,[1],98% (inactive)
same,GFP response vs DMSO,[1]; [21],99.4%
same,GFP response vs DMSO,[1]; [22],97%
same,GFP response relative to DMSO,[2],104% (inactive)
same,GFP response relative to DMSO,[2]; [23],106%
same,GFP response relative to DMSO,[2]; [24],104%
same,"GFP response, % of DMSO",[3],98.4% (inactive)
same,"GFP response, % of DMSO",[3]; [21],100%
same,"GFP response, % of DMSO",[3]; [22],93.7%
CCNC(=O)[C@H]1O[C@@H](n2cnc3c(N)ncnc32)[C@H](O)[C@@H]1O,percent of DMSO control GFP,[4],97% (inactive)
same,GFP response vs DMSO,[5],115% (inactive)
same,percent response of DMSO control,[6],104% (inactive)
same,GFP response vs DMSO,[7],88.6% (inactive)
same,double positive events,[8],48.3%
same,inhibition,[9],15.2% (inactive)
same,superoxide response (% of plate),[10],111% (inactive)
same,aptamer binding inhibition,[11],66% (active)
same,inhibition,[12],3.14% (inactive)
same,response,[13],0.72% (inactive)
same,binding (% of control),[14],107% (inactive)
same,inhibition,[15],-4.2% (inactive)
same,inhibition,[16],0% (inactive)
same,inhibition,[17],2.8% (inactive)
same,efflux inhibition (fraction of control),[18],0.37 (inactive)
same,inhibition,[19],11% (inactive)
same,differentiation response,[20],5.73% (inactive)
N#CC(C#N)=Cc1ccc(N2CCCC2)cc1,GFP response vs DMSO,[1],105% (inactive)
same,GFP response vs DMSO,[1]; [21],102%
same,GFP response vs DMSO,[1]; [22],107%
same,GFP response relative to DMSO,[2],111% (inactive)
same,GFP response relative to DMSO,[2]; [23],109%
same,GFP response relative to DMSO,[2]; [24],112%
same,"GFP response, % of DMSO",[3],105% (inactive)
same,"GFP response, % of DMSO",[3]; [21],106%
same,"GFP response, % of DMSO",[3]; [22],104%
O=[N+]([O-])c1ccc(N2CCNCC2)cc1Sc1ccccn1,GFP response vs DMSO,[1],98.4% (inactive)
same,GFP response vs DMSO,[1]; [21],98.4%
same,GFP response vs DMSO,[1]; [22],99.4%
same,GFP response relative to DMSO,[2],91.4% (inactive)
same,GFP response relative to DMSO,[2]; [23],92.5%
same,GFP response relative to DMSO,[2]; [24],91.1%
same,"GFP response, % of DMSO",[3],96.5% (inactive)
same,"GFP response, % of DMSO",[3]; [21],96.5%
same,"GFP response, % of DMSO",[3]; [22],95.5%
CN1C(=O)C(=Cc2ccc(Sc3ccccc3)o2)C(=O)N(C)C1=S,GFP response vs DMSO,[1],98.2% (inactive)
same,GFP response vs DMSO,[1]; [21],94.4%
same,GFP response vs DMSO,[1]; [22],91.3%
same,GFP response relative to DMSO,[2],126% (inactive)
same,GFP response relative to DMSO,[2]; [23],114%
same,GFP response relative to DMSO,[2]; [24],130%
same,"GFP response, % of DMSO",[3],99.3% (inactive)
same,"GFP response, % of DMSO",[3]; [21],117%
same,"GFP response, % of DMSO",[3]; [22],84%
O=C1NC(=O)N(c2ccccc2)C(=O)/C1=C/c1ccc(Sc2ccccc2)o1,GFP response vs DMSO,[1],99.7% (inactive)
same,GFP response vs DMSO,[1]; [21],98.5%
same,GFP response vs DMSO,[1]; [22],95.2%
same,GFP response relative to DMSO,[2],177% (active)
same,GFP response relative to DMSO,[2]; [23],135%
same,GFP response relative to DMSO,[2]; [24],170%
same,"GFP response, % of DMSO",[3],89.2% (inactive)
same,"GFP response, % of DMSO",[3]; [21],98.3%
same,"GFP response, % of DMSO",[3]; [22],79.3%
O=c1[nH]c(=S)n(-c2ccccc2)c(O)c1/C=N/N1CCOCC1,GFP response vs DMSO,[1],102% (inactive)
same,GFP response vs DMSO,[1]; [21],103%
same,GFP response vs DMSO,[1]; [22],102%
same,GFP response relative to DMSO,[2],95.7% (inactive)
same,GFP response relative to DMSO,[2]; [23],97.5%
same,GFP response relative to DMSO,[2]; [24],96.2%
same,"GFP response, % of DMSO",[3],100% (inactive)
same,"GFP response, % of DMSO",[3]; [21],103%
same,"GFP response, % of DMSO",[3]; [22],99.3%
O=C1NC(=O)C(=Cc2ccc(Sc3ccccc3)o2)C(=O)N1,GFP response vs DMSO,[1],103% (inactive)
same,GFP response vs DMSO,[1]; [21],93.1%
same,GFP response vs DMSO,[1]; [22],89.2%
same,GFP response relative to DMSO,[2],140% (inactive)
same,GFP response relative to DMSO,[2]; [23],107%
same,GFP response relative to DMSO,[2]; [24],148%
same,"GFP response, % of DMSO",[3],91.2% (inactive)
same,"GFP response, % of DMSO",[3]; [22],77.2%
CN1C(=O)C(=Cc2ccc(SC3CCCCC3)o2)C(=O)N(C)C1=O,GFP response vs DMSO,[1],95.8% (inactive)
same,GFP response vs DMSO,[1]; [21],98.3%
same,GFP response vs DMSO,[1]; [22],92.3%
same,GFP response relative to DMSO,[2],143% (inactive)
same,GFP response relative to DMSO,[2]; [23],134%
same,GFP response relative to DMSO,[2]; [24],150%
same,"GFP response, % of DMSO",[3],83.5% (inactive)
same,"GFP response, % of DMSO",[3]; [21],84.1%
same,"GFP response, % of DMSO",[3]; [22],77.8%
